{"source": "PubChem BioAssay (NCATS)", "note": "Results filed as inconclusive are left out. Values without a mark were called inactive. Active and inactive are the calls of the source. Calls come from the whole dose curve; as a rule, active = well fitted cell-killing curve with a large enough effect; inconclusive = small, poorly fitted or top-dose-only effect, or effect the other way; inactive = no such curve, though single readings can be large or run the other way. Potency is the fitted concentration of half-maximal effect.", "data": [{"assay": "Viability qHTS for spleen associated tyrosine kinase inhibitor (SYKi) naive MV4-11 cells (AID 1963823); note: nearly all actives have a fitted effect of over 40% in size", "conditions": "MV4-11 AML viability, CellTiter-Glo luminescence, 72 h; series mostly up to 45 µM; viability (% of control): at the top concentration", "how_it_was_run": "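qHTS, SYK inhibitor-naive MV4-11; 500 cells/well; 72 hr compound exposure, 37 C; CellTiter-Glo added, 10 min RT; luminescence read.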", "values": [{"smiles": "C[C@@H]1C(=O)O[C@H]2CC34[C@H]5C[C@@H](C(C)(C)C)C36[C@@H](OC(=O)[C@@H]6O)OC4(C(=O)O5)[C@]21O", "note": "(stereo partly drawn)", "viability (% of control)": "57.5%"}, {"smiles": "CC(C)C[C@H](NC(=O)CNC(=O)OCc1ccccc1)C(=O)N[C@@H](Cc1ccccc1)C(=O)CCl", "Potency": "18.4 µM (active)"}, {"smiles": "C[S+](CC[C@H](N)C(=O)[O-])C[C@H]1O[C@@H](n2cnc3c(N)ncnc32)[C@H](O)[C@@H]1O", "note": "(stereo partly drawn)", "viability (% of control)": "73.3%"}, {"smiles": "CC(C)(O)/C=C/C(=O)[C@](C)(O)[C@H]1[C@H](O)C[C@@]2(C)[C@@H]3CC=C4[C@@H](C=C(O[C@@H]5O[C@H](CO)[C@@H](O)[C@H](O)[C@H]5O)C(=O)C4(C)C)[C@]3(C)C(=O)C[C@]12C", "viability (% of control)": "51.7% [at 17.3 µM]"}, {"smiles": "CC(=O)OC1(C)CC(O)C2(O)C=COC(OC3OC(CO)C(O)C(O)C3O)C12", "note": "(stereo not drawn)", "viability (% of control)": "78.4% [at 17.3 µM]"}, {"smiles": "CC1(CO)CC[C@]2(C(=O)O[C@@H]3O[C@H](CO)[C@@H](O)[C@H](O)[C@H]3O)CC[C@]3(C)C(=CCC4[C@@]5(C)CC[C@H](O[C@@H]6O[C@H](C(=O)O)[C@@H](O)[C@H](O)[C@H]6O)C(C)(C)C5CC[C@]43C)C2C1", "note": "(stereo partly drawn)", "viability (% of control)": "87.4% [at 9.25 µM]"}, {"smiles": "COc1ccc(/C=C/C(=O)O[C@@H]2[C@@H](O)[C@@H](O)[C@H](O[C@@H]3C=C(CO)[C@H]4[C@H](O[C@@H]5O[C@H](CO)[C@@H](O)[C@H](O)[C@H]5O)OC=C[C@H]43)O[C@H]2C)cc1O", "viability (% of control)": "78.1% [at 17.3 µM]"}, {"smiles": "CNS(=O)(=O)c1ccccc1Nc1nc(Nc2ccc(N3CCN(C)CC3)cc2OC)ncc1Br", "Potency": "0.0184 µM (active)"}]}]}
